Data taken from PubChem BioAssay AID1159580 (chemical genetic matrix, 2015).
In all, about 5,500 compounds went through this assay and about 2,000 (36%) were called active. Inconclusive results (about 18%) are left out. Rule as the data show it: active = normalized growth mostly below about 0.91 (no sharp cut-off); inconclusive = no clear call, values can overlap the other calls; inactive = mostly above about 0.92. The list shows a part of the results.

Assay: chemical genetic growth profiling, strain panel (AID 1159580);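 also: tested at 20 µM; growth read once vehicle control cultures reached saturation at 30 °C; 1 = growth at the plate median or of vehicle wells; lower values mean less growth of the strain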
Details: S. cerevisiae deletion strains, growth OD
[1] = locus YAL040C, strain CLN3, active compounds read low
[2] = locus YCL061C, strain MRC1 (second series), active compounds read low
[3] = locus YDR363W, strain ESC2, active compounds read low
[4] = locus YER002W, strain NOP16, active compounds read low
[5] = locus YNL175C, strain NOP13, active compounds read low
[6] = locus YNL197C, strain WHI3, active compounds read low
[7] = locus YNL224C, strain SQS1, active compounds read low
[8] = locus YNL322C, strain KRE1, active compounds read low
[9] = locus YOR083W, strain WHI5 (second series), active compounds read low
[10] = locus YPL055C, strain LGE1, active compounds read low
[11] = locus YPL241C, strain CIN2, active compounds read low

Measured: normalized growth

O[Si](CCCN1CCCCC1)(c1ccc(F)cc1)C1CCCCC1 (configuration not stated)
inactive: [1] 0.964 | [2] 0.986 | [3] 0.988 | [4] 1.04 | locus YGR229C, strain SMI1, active compounds read low 0.972 | locus YJR075W, strain HOC1, active compounds read low 1.02 | locus YMR263W, strain SAP30, active compounds read low 1 | [5] 0.995 | [6] 1.01 | [7] 1.01 | [8] 0.982 | [9] 1.08 | [10] 0.981 | [11] 0.994

CC1=CC(=O)C(CCOCCC2=CC(=O)C(C)=CC2=O)=CC1=O
active: locus YHR082C, strain KSP1, active compounds read low 0.444 | locus YLR113W, strain HOG1, active compounds read low 0.685 | locus YPL256C, strain CLN2, active compounds read low 0.234
inactive: locus YAR019C, strain CDC15, active compounds read low 0.981 | locus YBL105C, strain PKC1, active compounds read low 0.99 | locus YBR135W, strain CKS1, active compounds read low 0.985 | locus YBR136W, strain MEC1, active compounds read low 0.982 | locus YBR160W, strain CDC28, active compounds read low 0.983 | locus YDL017W, strain CDC7, active compounds read low 0.992 | locus YDL028C, strain MPS1, active compounds read low 0.981 | locus YDL101C, strain DUN1, active compounds read low 0.973 | locus YDL108W, strain KIN28, active compounds read low 0.983 | locus YDL132W, strain cdc53, active compounds read low 0.988 | locus YDL214C, strain PRR2, active compounds read low 0.701 | locus YDR052C, strain DBF4, active compounds read low 0.991 | locus YDR054C, strain cdc34, active compounds read low 0.986 | locus YDR226W, strain ADK1, active compounds read low 0.979 | locus YDR477W, strain SNF1, active compounds read low 0.706 | locus YER123W, strain YCK3, active compounds read low 0.806 | locus YER133W, strain GLC7, active compounds read low 0.765 | locus YFL009W, strain cdc4, active compounds read low 0.993 | locus YFL029C, strain CAK1, active compounds read low 0.987 | locus YFR003C, strain YPI1, active compounds read low 0.989 | locus YFR019W, strain FAB1, active compounds read low 0.864 | locus YFR028C, strain CDC14, active compounds read low 0.985 | locus YGR040W, strain KSS1, active compounds read low 0.739 | locus YGR052W, strain FMP48, active compounds read low 0.7 | locus YGR092W, strain DBF2, active compounds read low 0.917 | locus YHR079C, strain IRE1, active compounds read low 1.07 | locus YHR205W, strain SCH9, active compounds read low 0.958 | locus YIL147C, strain SLN1, active compounds read low 0.984 | locus YJL095W, strain BCK1, active compounds read low 0.863 | locus YJL128C, strain PBS2, active compounds read low 0.934 | locus YJR016C, strain ILV3, active compounds read low 0.987 | locus YJR066W, strain TOR1 (second series), active compounds read low 0.804 | locus YJR066W, strain TOR1, active compounds read low 0.502 | locus YKL048C, strain ELM1, active compounds read low 0.981 | locus YKL067W, strain YNK1, active compounds read low 0.857 | locus YKL101W, strain HSL1, active compounds read low 0.945 | locus YKL193C, strain SDS22, active compounds read low 0.995 | locus YKL203C, strain TOR2, active compounds read low 0.976 | locus YLR133W, strain CKI1, active compounds read low 0.953 | locus YLR403W, strain SFP1, active compounds read low 0.938 | locus YML070W, strain DAK1, active compounds read low 0.866 | locus YMR001C, strain CDC5, active compounds read low 0.984 | locus YMR205C, strain PFK2 (second series), active compounds read low 0.97 | locus YMR277W, strain FCP1, active compounds read low 0.987 | locus YNL006W, strain LST8, active compounds read low 0.996 | locus YNL020C, strain ARK1, active compounds read low 0.959 | locus YNL161W, strain CBK1, active compounds read low 0.986 | locus YNL183C, strain NPR1, active compounds read low 0.793 | locus YNL207W, strain RIO2, active compounds read low 0.992 | locus YNL222W, strain SSU72, active compounds read low 0.99 | locus YNL307C, strain MCK1 (second series), active compounds read low 0.969 | locus YOL078W, strain AVO1, active compounds read low 0.989 | locus YOL136C, strain PFK27, active compounds read low 0.818 | locus YOR061W, strain CKA2, active compounds read low 0.946 | locus YOR119C, strain RIO1, active compounds read low 0.972 | locus YOR231W, strain MKK1, active compounds read low 1.05 | locus YOR329C, strain SCD5, active compounds read low 0.999 | locus YPL031C, strain PHO85, active compounds read low 0.778 | locus YPL153C, strain RAD53, active compounds read low 0.909 | locus YPL204W, strain HRR25, active compounds read low 0.899 | locus YPL209C, strain IPL1, active compounds read low 0.991 | locus YPR025C, strain CCL1, active compounds read low 0.991 | locus YPR106W, strain ISR1, active compounds read low 0.986 | locus YPR111W, strain DBF20, active compounds read low 0.98 | strain NNK1, active compounds read low 0.993 | strain TSCII, active compounds read low 0.991

CCOC(=O)C1=C(C)NC(=S)NC1c1cccc(O)c1 (configuration not stated)
inactive: locus YAL013W, strain DEP1, active compounds read low 0.995 | [1] 0.985 | [2] 1 | [3] 1 | [4] 0.989 | locus YGR078C, strain PAC10, active compounds read low 1 | locus YNL153C, strain GIM3, active compounds read low 0.976 | [5] 0.995 | [6] 0.99 | [7] 0.996 | [8] 0.997 | [9] 0.968 | [10] 0.991 | [11] 1
